Experimental findings from PubChem BioAssay (NCATS) are described below.

Assay [1] is described as follows: qHTS for Inhibitors of the Functional Ribonucleoprotein Complex (vRNP) of Lassa (LASV) Arenavirus: LASV Primary Screen - GLuc reporter signal (AID 1347082). Also: series mostly up to about 57 µM; nearly all actives have a fitted effect of over 60% in size. On the technique in general: In qHTS, concentration-response curves come from the screen itself.
A short description of assay [2]: qHTS for Inhibitors of the Functional Ribonucleoprotein Complex (vRNP) of Lassa (LASV) Arenavirus: Viability assay - alamar blue signal for LASV Primary Screen (AID 1347083). Also: nearly all actives have a fitted effect of over 80% in size. Also: potency is read from the fitted curve at half-maximal effect.

Records with an inconclusive call do not appear. Calls of active or inactive are those of the source. Calls follow the shape of the full dose curve; tested in HEK293 reporter line.

As to `O=C(C=Cc1ccc(/C=C/C(=O)Nc2ccc(C3=NCCN3)cc2)cc1)Nc1ccc(C2=NCCN2)cc1`, the Potency entry in assay [1] and in assay [2] was “inactive” each time.

`O=C(C=Cc1c(C(=O)O)[nH]c2cc(Cl)cc(Cl)c12)Nc1ccccc1`: the Potency result in assay [1] and in assay [2] was “inactive” throughout.

`Cc1cn(-c2cc(NC(=O)c3ccc(C)c(Nc4nccc(-c5cccnc5)n4)c3)cc(C(F)(F)F)c2)cn1`: the Potency entry in assay [1] and in assay [2] was “inactive” each time.

Consider `OCc1ccccn1`, for which the Potency result in assay [1] and in assay [2] was “inactive” in each case.

With `CCOc1ccc(Nc2nc(-c3c(C)nc4ccccn34)cs2)cc1`, in assay [1], the Potency entry is “inactive”. Further, the Potency in assay [2] is 0.0049 µM (active).

On to `COc1ccccc1-c1cccc(-c2c(O)c3cc(C#N)c(Cl)cc3[nH]c2=O)c1`, for which the Potency entry in assay [1] and in assay [2] was “inactive” in each case.

On to `CC1(C)Cc2c(-c3ccccc3)c(-c3ccc(Cl)cc3)c(CC(=O)O)n2C1`, for which the Potency entry in assay [1] and in assay [2] was “inactive” each time.

For the molecule `CN1[C@@H]2CC[C@H]1CC(OC(=O)C(O)c1ccccc1)C2` (stereo partly drawn), the Potency entry in assay [1] and in assay [2] was “inactive” each time.

Take `COc1ccc2c(c1)CC[C@@H](CN(C)CC(=O)O)[C@H]2c1ccccc1`: the Potency result in assay [1] is “inactive”. In addition, the Potency in assay [2] is 10.9 µM (active).

Take `C[C@H](NC(=O)Cc1cc(F)cc(F)c1)C(=O)N[C@@H]1C(=O)N(C)c2ccccc2-c2ccccc21`: the Potency result in assay [1] and in assay [2] was “inactive” each time.

Consider `COc1ccc2cc(CCC(C)=O)ccc2c1`, for which the Potency entry in assay [1] and in assay [2] was “inactive” in each case.

For the molecule `COc1cc(=C2C=c3ccccc3=N2)[nH]c1=Cc1[nH]c(C)cc1C`, the Potency in assay [2] was 21.7 µM (active).

Regarding `O=C(c1ccc(Nc2nccc(-c3cc4ccccc4s3)n2)cc1)N1CCC(N2CCCC2)CC1`, in assay [2], the Potency was 21.7 µM (active).

For the molecule `CN1CCN(c2cc(C(=O)Nc3ccc4c(c3)-c3c(c(C(N)=O)nn3-c3ccc(F)cc3)CC4)c(Cl)cn2)CC1`, the Potency in assay [2] is 2.73 µM (active).

For `CC(=O)c1c(C)c2cnc(Nc3ccc(N4CCNCC4)cn3)nc2n(C2CCCC2)c1=O`, the Potency result in assay [1] is “inactive”. Also, the Potency in assay [2] was 30.6 µM (active).

Take `CC(C)C[C@H](NC(=O)[C@@H](O)[C@H](N)Cc1ccccc1)C(=O)O`: the Potency entry in assay [1] and in assay [2] was “inactive” in each case.

Regarding `NC(=O)C1CCCc2c1[nH]c1ccc(Cl)cc21` (stereo not drawn), the Potency entry in assay [1] and in assay [2] was “inactive” in each case.

Turning to `O=C(Nc1ccc(Oc2ccc(Cl)cc2)c(Cl)c1)c1cc(I)cc(I)c1O`, in assay [2], the Potency entry is “inactive”.

Regarding `Cc1cc(-c2ccc(CC(=O)Nc3ccc(-c4cccnc4)cc3)cc2)ccn1`, the Potency in assay [2] is 19.3 µM (active).

For the molecule `C#Cc1cccc(Nc2ncnc3cc(OC)c(OCCCCCCC(=O)NO)cc23)c1`, in assay [2], the Potency was 3.43 µM (active).

For `Clc1ccc2ncc(-c3cccc(NC4CNC4)n3)n2c1`, the Potency entry in assay [1] was “inactive”. The Potency in assay [2] was 21.7 µM (active).

For `Cc1cc2c(F)c(Oc3ncnn4cc(OC[C@@H](C)O)c(C)c34)ccc2[nH]1`, in assay [2], the Potency was 24.3 µM (active).

Turning to `CN(C)c1ccc(N=NS(=O)(=O)O)cc1`, the Potency result in assay [1] and in assay [2] was “inactive” each time.

For `CN[C@@H](C)C(=O)N[C@H]1CCCC[C@H]2CC[C@@H](C(=O)N[C@@H](c3ccccc3)c3cn(CCCCc4ccc(CCCCn5cc([C@@H](NC(=O)[C@@H]6CC[C@@H]7CCCC[C@H](NC(=O)[C@H](C)NC)C(=O)N76)c6ccccc6)nn5)cc4)nn3)N2C1=O`, the Potency in assay [2] was 19.3 µM (active).

With `CC(=O)N[C@@H](CCC(N)=O)C(=O)O`, the Potency entry in assay [1] and in assay [2] was “inactive” throughout.

As for `Cc1nc2cnc3ccc(C#Cc4cccnc4)cc3c2n1-c1ccc(C(C)(C)C#N)cc1`, the Potency in assay [2] was 0.0432 µM (active).

Regarding `Cn1c(=O)c(F)c(Nc2ccc(I)cc2F)c2c(=O)n(C[C@@H](O)CO)cnc21`, the Potency in assay [2] was 4.85 µM (active).

For the molecule `CC(C)(C)COc1ccc(-n2cc(C(=O)O)cn2)cc1C#N`, the Potency result in assay [1] and in assay [2] was “inactive” each time.

Turning to `CO[C@@H]1[C@H](N(C)C(=O)c2ccccc2)C[C@H]2O[C@]1(C)n1c3ccccc3c3c4c(c5c6ccccc6n2c5c31)C(=O)NC4`, in assay [2], the Potency is 3.06 µM (active).

With `OCCn1cc(-c2ccc3c(c2)CCC3=NO)c(-c2ccncc2)n1`, the Potency in assay [2] is 10.9 µM (active).

Turning to `NC(=O)c1ccc(-c2nc(-c3ccc4c(c3)OCCO4)c(-c3ccccn3)[nH]2)cc1`, the Potency in assay [2] is 21.7 µM (active).

Regarding `CC(C)[C@H](CO)Nc1nc(Nc2ccc(C(=O)O)c(Cl)c2)c2ncn(C(C)C)c2n1`, the Potency in assay [2] is 0.217 µM (active).

On to `CN(C)CCCNC(=O)c1ccc(-c2cc(O)c3ncccc3c2)cc1`, for which the Potency in assay [2] is 38.5 µM (active).

Regarding `CC(C)[C@H](C(=O)Nc1ccc(C(=O)NO)cc1)c1ccccc1`, the Potency in assay [2] was 5.44 µM (active).

In the case of `CCCCc1nc2cc(C=CC(=O)NO)ccc2n1CCN(CC)CC`, in assay [2], the Potency was 6.85 µM (active).

Take `CC(C)C(C)(C)C(C)(C)C(C)(C)S`: the Potency entry in assay [1] and in assay [2] was “inactive” throughout.

As to `O=C(NCCCNc1nc(Nc2cccc(NC(=O)N3CCCC3)c2)ncc1I)c1cccs1`, the Potency in assay [2] is 3.85 µM (active).

As for `COc1nc(-c2ccc3c(c2)OCO3)n(-c2ccc(NC(=O)CSc3ccccc3)cc2)n1`, the Potency result in assay [1] and in assay [2] was “inactive” throughout.

`CN(C)Cc1ccc(-c2nc3cccc4c3n2CCNC4=O)cc1`: the Potency in assay [2] was 21.7 µM (active).

`COc1cc2nccc(Oc3ccc(NC(=O)C4(C(=O)Nc5ccc(F)cc5)CC4)cc3)c2cc1OC`: the Potency in assay [2] is 27.3 µM (active).

Turning to `CC[C@@H]1C(=O)OC[C@@H]1Cc1cncn1C`, the Potency entry in assay [1] and in assay [2] was “inactive” throughout.

In the case of `CN1CCC(CNc2ccc3ncc(-c4cccc(OC(F)(F)F)c4)n3n2)CC1`, in assay [2], the Potency is 17.2 µM (active).

With `CCCCN1CCC(CNC(=O)c2c3n(c4ccccc24)CCCO3)CC1`, the Potency in assay [2] was 17.2 µM (active).

In the case of `Cc1cn2c(-c3cn[nH]c3)cnc2c(Nc2ccc(C(=O)N3CCNCC3)cc2F)n1`, the Potency in assay [2] is 3.85 µM (active).

`O=C(Nc1cccc(Cl)c1)Nc1ncc(CCNc2ncnc3ccsc23)s1`: the Potency entry in assay [1] and in assay [2] was “inactive” in each case.

For the molecule `Cc1cccc(C=NNc2cc(N3CCOCC3)nc(OCCc3ccccn3)n2)c1`, the Potency in assay [2] was 1.93 µM (active).

`Nc1nc2ccc([N+](=O)[O-])cc2s1`: the Potency result in assay [1] and in assay [2] was “inactive” each time.

For `C=CC(=O)Nc1cccc(Oc2nc(Nc3ccc(N4CCN(C)CC4)cc3OC)ncc2Cl)c1`, the Potency result in assay [1] was “inactive”. Further, the Potency in assay [2] is 0.0385 µM (active).

For the molecule `CC=C1NC(=O)[C@H]2CSSCCC=C[C@H](CC(=O)N[C@H](C(C)C)C(=O)N2)OC(=O)[C@H](C(C)C)NC1=O`, the Potency in assay [2] was 0.0968 µM (active).
